Only some compounds are listed: those with a hit (about 9.1% of all), similar ones and a draw of the others.
M1 agonist: M1 muscarinic receptor agonism | CHO-M1 cells, Fluo-4 calcium fluorescence, agonist mode; stronger effect = higher value | B-score at 10 µM | 64,000 tested, 3% active | AID 626;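 active means fluorescence rise, raw or as B-score row- and column-corrected plate score, outside the 99.7% band of its plate's samples, either direction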
M1 antag: blocks the rat M1 muscarinic receptor response to acetylcholine; P08482; B-score at 10 µM; CHO-M1 cells, Fluo-4 calcium, ACh EC80 antagonist mode; stronger effect = lower value; AID 628; 64,000 tested, 3.4% active;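 active means calcium fluorescence response, raw or row-and-column corrected B-score, differing from the plate sample mean either way at a set confidence level, mostly lower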
mHtt clearance: mutant huntingtin protein clearance; 47,000 tested, 0.42% active; HeLa Exon1htt(103Q)mCFP, aggregate imaging; zero = plate's median compound well; inhibition, % at 1.5 µM;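 active means inhibition of aggregate fluorescence above about 70%, also judged a hit by eye on the cell image, limit read from the data, passing the limit was not always enough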;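 further: cells exposed to compound for three days before fixation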
D1 allo mod: allosterically modulates the human D1 dopamine receptor; HEK293 D1, CRE-luciferase, dopamine EC30 potentiation; actives deviate in either direction; 58,000 tested, 5.9% active; B-score at 10 µM; P21728;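 active means luminescence count or its row- and column-corrected plate score outside the 99.7% band of the plate's sample wells, on either side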
Target sequence (P21728 whole entry, looked up): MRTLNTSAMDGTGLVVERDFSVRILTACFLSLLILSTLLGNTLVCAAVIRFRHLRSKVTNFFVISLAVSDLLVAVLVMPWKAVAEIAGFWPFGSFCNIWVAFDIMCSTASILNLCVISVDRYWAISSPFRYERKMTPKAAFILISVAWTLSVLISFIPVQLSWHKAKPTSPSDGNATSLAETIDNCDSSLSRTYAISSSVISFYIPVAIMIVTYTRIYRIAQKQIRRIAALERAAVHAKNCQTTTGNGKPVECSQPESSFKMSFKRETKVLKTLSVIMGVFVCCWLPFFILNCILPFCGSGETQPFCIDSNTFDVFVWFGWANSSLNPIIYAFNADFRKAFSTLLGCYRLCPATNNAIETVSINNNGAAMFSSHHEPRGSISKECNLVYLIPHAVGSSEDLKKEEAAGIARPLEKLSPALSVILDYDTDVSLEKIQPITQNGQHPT
M1 antag confirm: M1 muscarinic receptor (rat) antagonism, confirmed. AID 677. shares compounds with M1 antag. 1,700 tested, 43% active. CHO-M1 cells, Fluo-4 calcium, ACh EC80 antagonism; stronger effect = lower value. calcium response (max-min fluorescence) at 10 µM;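 active means calcium response below the same-plate mean of wells given acetylcholine alone at its 80%-effect dose, minus 3 SD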
mGluR4 antag: mGluR4 (human) activity, M1 antagonist secondary assay; CHO-mGluR4 calcium flux, Fluo-4 fluorescence, glutamate EC80; stronger effect = lower value; AID 678; shares compounds with M1 antag; fluorescence response (max-min) at 10 µM; 1,700 tested, 0.9% active;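 active means fluorescence response below the plate's average for near-maximal glutamate wells, less 3 SD of those wells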;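 further: raw unnormalized fluorescence span taken in the window right after glutamate addition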
Each line names hits and unclear results; the compound was inactive in the other large screens (follow-up assays come after a bar, where shown).

CS(=O)(=O)N(CC(=O)NC1CCCC1)c1ccc2c(c1)OCCO2	none
O=c1cc(O)c2c(=O)n3c4c(cccc4c2o1)CCC3	none (no result: mHtt clearance, D1 allo mod)
Cc1c(C(=O)NCC(C)C)sc2nc(-c3ccc(F)cc3)cn12	none (no result: mHtt clearance)
N=c1c2c(-c3ccccc3)c(-c3ccccc3)n(Cc3ccco3)c2ncn1CCN1CCOCC1	M1 antag -7.2 | M1 antag confirm 360 | mGluR4 antag inactive
CCc1nnc(NC(=O)C(C)Sc2ccccc2)s1 (configuration not stated)	none
CN(CCNC(=O)c1cc2c(=O)n(C)c3ccccc3c2n1C)Cc1ccccc1	M1 antag -3.8 (no result: mHtt clearance) | M1 antag confirm inactive | mGluR4 antag inactive
COC(=O)N(C)CCCC1(C)C(=O)N(C)c2ccc(O)cc21 (configuration not stated)	M1 antag -4.82 | M1 antag confirm inactive | mGluR4 antag inactive
CCC(=O)Nc1ccc(N2CCN(Cc3ccccc3F)CC2)cc1	M1 antag -2.6 | M1 antag confirm inactive | mGluR4 antag inactive
Cc1c(N=C/C=C/c2ccccc2)c(=O)n(-c2ccccc2)n1C	M1 antag -11.4 | M1 antag confirm 23.7 | mGluR4 antag inactive
C=CCSC1=C(C#N)C(c2ccc(OCC)cc2)CC(=O)N1 (configuration not stated)	none
CCCN1CCN(C(=O)c2cccc3c2C(=O)N(CCOC)C3)CC1	none (no result: mHtt clearance)
COc1ccc(C2=NOC3(CC(=O)N(c4ccc(C)cc4)C3=O)C2)c(OC)c1 (configuration not stated)	none (no result: mHtt clearance)
O=C(Nc1ccc(S(=O)(=O)N2CCCCCC2)cc1)C1CCCO1 (configuration not stated)	M1 antag -3.16 | M1 antag confirm inactive | mGluR4 antag inactive
CCOC(=O)C1CCCN(CC(=O)Nc2c(C(=O)OC)[nH]c3ccccc23)C1 (configuration not stated)	M1 antag -5.75 | M1 antag confirm 552 | mGluR4 antag inactive
Cn1c(=O)c2c(nc(OCc3cccnc3)n2Cc2c(F)cccc2Cl)n(C)c1=O	M1 antag -1.15 (no result: mHtt clearance) | M1 antag confirm 509 | mGluR4 antag inactive
COc1ccccc1C(c1nnnn1C1CCCC1)N1CCN2CCCC2C1 (configuration not stated)	M1 antag -3.8 (no result: D1 allo mod) | M1 antag confirm 473 | mGluR4 antag inactive
CCc1c(C)c(C#N)c2nc3ccccc3n2c1-n1nc(C)cc1C	none (no result: mHtt clearance)
CN(CC(=O)Nc1ccc(Cl)cc1)CC(=O)Nc1cc(Cl)ccc1C#N	none (no result: mHtt clearance)
O=C(Nc1ccc(S(=O)(=O)Nc2nccs2)cc1)C1CCCCC1	M1 antag -13.3 (no result: mHtt clearance, D1 allo mod) | M1 antag confirm inactive | mGluR4 antag inactive
CC(C)c1cc(NCCN2CCOCC2)n2c(nc3ccccc32)c1C#N	none (no result: mHtt clearance)
CN(C)CCn1c(=O)n(Cc2ccco2)c(=O)c2c3c(sc21)CCCCC3	none (no result: M1 agonist, M1 antag, D1 allo mod)
CCOC(=O)CC(=O)CSc1nc2ccccc2c(=O)n1-c1ccc(C(=O)N2CCOCC2)cc1	none (no result: mHtt clearance)
CCc1nnc(NC(=O)CSc2nc3c(c(=O)n2CC)SC(C)C3)s1 (configuration not stated)	none (no result: mHtt clearance)
CCOC(=O)c1[nH]c2ccc(Br)cc2c1NC(=O)CCN1CCC(C(=O)OCC)CC1	M1 antag -5.16 (no result: mHtt clearance) | M1 antag confirm 408 | mGluR4 antag inactive
O=C(Nc1ccccc1F)N(CCCN1CCOCC1)Cc1cc2cc3c(cc2[nH]c1=O)OCCO3	none
Cc1ccc(Cn2nnc3c(=O)n(CC(=O)N4CCN(c5ccccc5)CC4)cnc32)cc1	M1 antag -4.7 (no result: mHtt clearance) | M1 antag confirm inactive | mGluR4 antag inactive
CC(=O)c1cc(C)ccc1OC(=O)c1cccc2nc(C)oc12	M1 antag -4.23 | M1 antag confirm inactive | mGluR4 antag inactive
COc1cc(C(=O)N2CCN(C(=O)C3CC3)CC2)cc(OC)c1OC	M1 antag -3.1 | M1 antag confirm 543 | mGluR4 antag inactive
Cc1cccc(Nc2ccccc2C(=O)OCC(=O)N2CCOCC2)c1C	M1 antag -4.2 | M1 antag confirm inactive | mGluR4 antag inactive
Cn1c(-c2ccc3c(c2)OCO3)cnc1NCc1ccccc1	M1 antag -5.3 (no result: mHtt clearance) | M1 antag confirm 295 | mGluR4 antag inactive
CCCNC(=O)N1CCC(C(=O)c2cccc(F)c2)CC1	none (no result: M1 agonist, M1 antag, D1 allo mod)
O=C(Nc1ccc(S(=O)(=O)Nc2ccc(Cl)cc2)cc1)C1CCCO1 (configuration not stated)	M1 antag -1.15 (no result: mHtt clearance) | M1 antag confirm inactive | mGluR4 antag inactive
O=C1CC(N2CCN(c3ccccc3Cl)CC2)C(=O)N1c1cccc(F)c1 (configuration not stated)	M1 antag -1.7 (no result: mHtt clearance) | M1 antag confirm inactive | mGluR4 antag inactive
Cn1c(SCC(=O)c2cc3ccccc3o2)nnc1-c1ccccc1	M1 antag -2.01 | M1 antag confirm inactive | mGluR4 antag inactive
CC1(C)CC(=O)c2cnc(NC(=O)Cc3ccc(Cl)cc3)nc2C1	none
COCCCNC(=O)C12CCC(C)(C(=O)C1)C2(C)C (configuration not stated)	none
CCC(=O)c1ccc(OCC(=O)N2CCc3cc(OC)c(OC)cc3C2)cc1	none (no result: mHtt clearance)
Cc1sc2nc(CN(C(=O)NC3CCCCC3)C3CCCCC3)[nH]c(=O)c2c1C	none (no result: M1 agonist, M1 antag, D1 allo mod)
Cc1ccc(OCCCC(=O)Nc2ccc(N3CCOCC3)cc2)c(C)c1	M1 antag -2.3 (no result: mHtt clearance) | M1 antag confirm inactive | mGluR4 antag inactive
O=C(CN(C(=O)CNC(=O)c1ccco1)c1ccc(Cl)c(Cl)c1)NC1CCCCC1	none
c1cc2c3c(cccc3c1)C(N1CCN(C3=Nc4cccc5cccc3c45)CC1)=N2	none (no result: M1 agonist, M1 antag, D1 allo mod)
O=C(NC1CCCCC1)c1noc2c1CCCCC2	M1 antag -1.9 (no result: mHtt clearance) | M1 antag confirm inactive | mGluR4 antag inactive
CCOC(=O)Cn1c(=O)c2c(nc(Br)n2Cc2ccccc2)n(C)c1=O	none (no result: mHtt clearance)
COc1ccccc1CN1CCCC(C(=O)N(C)Cc2ccccc2)C1 (configuration not stated)	M1 antag -3.76 | M1 antag confirm 513 | mGluR4 antag inactive
COC(=O)C1CCN(C(=O)c2cc(OC)c(OC)c(OC)c2)CC1	none
CC1(C)Cc2c(C#N)c(N3CCN(C(=O)c4ccco4)CC3)nc(Cc3ccccc3)c2CO1	none (no result: D1 allo mod)
COc1ccc(-c2cn3c(C)c(C(=O)Nc4cccc(NC(C)=O)c4)sc3n2)cc1	none (no result: mHtt clearance)
Cc1ccc2c(CC(=O)Nc3nc(C)cs3)coc2c1	none
Cc1ccn2c(C(=O)c3ccc(Cl)cc3)cnc2c1	none (no result: M1 agonist, M1 antag, D1 allo mod)
CC(NC(=O)Nc1nnc(C(F)(F)F)s1)(C(F)(F)F)C(F)(F)F	M1 antag -1.26 | M1 antag confirm 513 | mGluR4 antag inactive
COCCNC(=O)C(c1ccc(C)o1)N(Cc1ccc(OC)cc1)C(=O)Cn1nnc2ccccc21 (configuration not stated)	none (no result: mHtt clearance)
Cc1ccc(C2C(C(=O)c3cc4ccccc4o3)=C(O)C(=O)N2CCN2CCOCC2)o1 (configuration not stated)	M1 antag -6.75 | M1 antag confirm inactive | mGluR4 antag inactive
COc1ccccc1CN1CCN(C(CC(C)C)c2nnnn2Cc2cccs2)CC1 (configuration not stated)	M1 antag -2.03 (no result: mHtt clearance) | M1 antag confirm 558 | mGluR4 antag inactive
O=C(Oc1ccc(-c2nnco2)cc1)N(c1ccccc1)c1ccccc1	M1 antag -1.57 | M1 antag confirm 502 | mGluR4 antag inactive
O=S(=O)(c1ccc(OCC(O)CN2CCc3ccccc3C2)cc1)N1CCOCC1 (configuration not stated)	M1 antag -3.67 (no result: mHtt clearance) | M1 antag confirm 422 | mGluR4 antag inactive

High-throughput results (PubChem)
